Reference: PubChem BioAssay (Tox21)
Inconclusive results are not listed. Entries that show only a call come without a potency. Active and inactive are the calls of the source. Unless noted, calls follow the shape of the dose curve; as a rule, active = well fitted curve in the direction sought with a large enough effect in the repeat runs; inconclusive = weak or mixed curves; inactive = no such curve, though single readings can be large; an effect the other way counts as inactive or inconclusive.

What was measured:
[1] = qHTS assay to identify small molecule antagonists of the glucocorticoid receptor (GR) signaling pathway - cell viability counter screen (AID 720693); also: nearly all actives have a fitted effect of over 55% in size
[2] = qHTS assay for identifying genotoxic compounds that show differential cytotoxicity against isogenic chicken DT40 cell lines with known DNA damage response pathways - Rad54/Ku70 mutant cell line (AID 743015); also: nearly all actives have a fitted effect of over 60% in size; also: potency is read from the fitted curve at half-maximal effect
[3] = qHTS assay to identify small molecule antagonists of the androgen receptor (AR) signaling pathway - cell viability counter screen (AID 743033; also: nearly all actives have a fitted effect of over 45% in size)
[4] = qHTS assay to identify small molecule antagonists of the androgen receptor (AR) signaling pathway using the MDA cell line - cell viability counter screen (AID 743041; also: nearly all actives have a fitted effect of over 45% in size)
In short: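 Cells were plated at 3,000 per well and left 5 h. Compounds in DMSO were then pinned in, followed by R1881. After 16 h at 37C, CellTiter-Fluor fluorescence gave viability.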

[5] = qHTS assay to identify small molecule antagonists of the thyroid receptor (TR) signaling pathway - cell viability counter screen (AID 743064); also: nearly all actives have a fitted effect of over 50% in size
In short: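 In-well cytotoxicity read by CellTiter-Fluor (30 min, 37 C) following 23.5 h exposure of GH3 cells bearing a TRE-luciferase sensor. Compounds were added alongside 1 nM (final) T3 to drive TR transactivation.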

[6] = qHTS assay to identify small molecule antagonists of the thyroid receptor (TR) signaling pathway (AID 743065); also: nearly all actives have a fitted effect of over 55% in size
In short: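 Antagonism measured as loss of luciferase signal in GH3 cells stably carrying a TRE-luciferase reporter, co-treated with compound and T3 (1 nM final) for 23.5 h at 37 C. Viability was read in the same well by CellTiter-Fluor.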

[7] = system: thyroid hormone receptor (rat, GH3 cells); assay: qHTS assay to identify small molecule agonists of the thyroid receptor (TR) signaling pathway (AID 743066; calls by dose curve)
[8] = biological target: Estrogen receptor (Homo sapiens) (UniProt P03372); assay: qHTS assay to identify small molecule antagonists of the estrogen receptor alpha (ER-alpha) signaling pathway (AID 743069; active = well fitted curve in the direction sought with a large enough effect in the signal ratio in the repeat runs, not every such curve was filed as active; the % refers to the signal ratio)
In short: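 ER-alpha-UAS-bla GripTite HEK293 line; 2% charcoal-stripped FBS overnight; plated, 4 hr 37C/5% CO2; cpd in DMSO + 17beta-estradiol, 18 hr 37C; LiveBLAzer B/G FRET substrate 2 hr RT; fluorescence intensity.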

[9] = qHTS assay to identify small molecule antagonists of the estrogen receptor alpha (ER-alpha) signaling pathway - cell viability counter screen (AID 743074; calls by dose curve;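 also: HEK293 cells carrying ER-alpha-UAS-bla reporter stimulated with 17beta-estradiol; nearly all actives have a fitted effect of over 45% in size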)
[10] = biological target: Estrogen receptor (Homo sapiens) (UniProt P03372); assay: qHTS assay to identify small molecule agonists of the estrogen receptor alpha (ER-alpha) signaling pathway (AID 743075; calls by dose curve;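 also: HEK293 GripTite cells with ER-alpha and UAS-driven beta-lactamase reporter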)
[11] = biological target: Estrogen receptor (Homo sapiens) (UniProt P03372); assay: qHTS assay to identify small molecule agonists of the estrogen receptor alpha (ER-alpha) signaling pathway using the BG1 cell line (AID 743079); settings: BG1Luc4E2 cells, ERE-luciferase agonist, 22 h; activation: at 70.3 µM (top of the series); also: nearly all actives have a fitted effect of over 20% in size
[12] = qHTS assay to identify small molecule antagonists of the estrogen receptor alpha (ER-alpha) signaling pathway using the BG1 cell line (AID 743080; calls by dose curve;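 also: BG1 cells stimulated with 17beta-estradiol alongside compound; nearly all actives have a fitted effect of over 25% in size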)
In short: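 Readout is ONE-Glo luminescence, taken 30 min at room temperature after reagent addition, preceded by a CellTiter-Fluor viability read; BG1-Luc-4E2 cells had received compound and 17beta-estradiol for 21.5 h at 37 C.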

[13] = qHTS assay to identify small molecule antagonists of the estrogen receptor alpha (ER-alpha) signaling pathway using the BG1 cell line - cell viability counter screen (AID 743081);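 also: compound given together with 17beta-estradiol as the ER stimulus; nearly all actives have a fitted effect of over 45% in size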
Aromatase (Homo sapiens) = Aromatase (Homo sapiens) (UniProt P11511); assay: qHTS assay to identify aromatase inhibitors (AID 743083); also: nearly all actives have a fitted effect of over 55% in size
[14] = qHTS assay for identifying genotoxic compounds that show differential cytotoxicity against isogenic chicken DT40 cell lines with known DNA damage response pathways - Rev3 mutant cell line (AID 743014); also: nearly all actives have a fitted effect of over 55% in size; also: potency is read from the fitted curve at half-maximal effect
[15] = biological target: Androgen receptor (Homo sapiens) (UniProt P10275); assay: qHTS assay to identify small molecule antagonists of the androgen receptor (AR) signaling pathway (AID 743035; active = well fitted inhibition curve with a large enough effect in the signal ratio in the repeat runs, not every such curve was filed as active; the % refers to the signal ratio)
In short: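 Fluorescence from a beta-lactamase FRET substrate (LiveBLAzer B/G, 2 h, room temperature) measured inhibition of R1881-stimulated signaling in GeneBLAzer AR-UAS-bla HEK293 cells exposed to compound for 16 h at 37C.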

[16] = biological target: Androgen receptor (Homo sapiens) (UniProt P10275); assay: qHTS assay to identify small molecule agonists of the androgen receptor (AR) signaling pathway (AID 743036; active = well fitted activation curve with a large enough effect in the signal ratio in the repeat runs, with a control signal flat, not every such curve was filed as active; the % refers to the signal ratio; also: potency is read from the fitted curve at half-maximal effect)
In short: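 Activation was read as beta-lactamase FRET signal from LiveBLAzer B/G substrate, added for 2 h at room temperature. Before that, GeneBLAzer AR-UAS-bla GripTite (HEK293) cells had 16 h compound exposure at 37C.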

[17] = biological target: Androgen receptor (Homo sapiens) (UniProt P10275); assay: qHTS assay to identify small molecule agonists of the androgen receptor (AR) signaling pathway using the MDA cell line (AID 743040; also: nearly all actives have a fitted effect of over 20% in size; also: potency is read from the fitted curve at half-maximal effect)
In short: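 Cells plated, 5 h at 37C/0% CO2; compound or DMSO pinned; 16 h at 37C; ONE-Glo added; luminescence measured after 30 min at room temperature. Reporter line: MDA-kb2 with MMTV-luciferase responsive to AR and GR.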

[18] = biological target: Androgen receptor (Homo sapiens) (UniProt P10275); assay: qHTS assay to identify small molecule antagonists of the androgen receptor (AR) signaling pathway using the MDA cell line (AID 743042; also: nearly all actives have a fitted effect of over 55% in size)
In short: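 Antagonist mode: compounds plus R1881 agonist added to MDA-kb2 AR-luc cells, incubated 16 h at 37C. Luciferase reporter luminescence quantified, with multiplexed CellTiter-Fluor readout for cell viability.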

Sequence of Androgen receptor (Homo sapiens) (P10275 whole entry, looked up): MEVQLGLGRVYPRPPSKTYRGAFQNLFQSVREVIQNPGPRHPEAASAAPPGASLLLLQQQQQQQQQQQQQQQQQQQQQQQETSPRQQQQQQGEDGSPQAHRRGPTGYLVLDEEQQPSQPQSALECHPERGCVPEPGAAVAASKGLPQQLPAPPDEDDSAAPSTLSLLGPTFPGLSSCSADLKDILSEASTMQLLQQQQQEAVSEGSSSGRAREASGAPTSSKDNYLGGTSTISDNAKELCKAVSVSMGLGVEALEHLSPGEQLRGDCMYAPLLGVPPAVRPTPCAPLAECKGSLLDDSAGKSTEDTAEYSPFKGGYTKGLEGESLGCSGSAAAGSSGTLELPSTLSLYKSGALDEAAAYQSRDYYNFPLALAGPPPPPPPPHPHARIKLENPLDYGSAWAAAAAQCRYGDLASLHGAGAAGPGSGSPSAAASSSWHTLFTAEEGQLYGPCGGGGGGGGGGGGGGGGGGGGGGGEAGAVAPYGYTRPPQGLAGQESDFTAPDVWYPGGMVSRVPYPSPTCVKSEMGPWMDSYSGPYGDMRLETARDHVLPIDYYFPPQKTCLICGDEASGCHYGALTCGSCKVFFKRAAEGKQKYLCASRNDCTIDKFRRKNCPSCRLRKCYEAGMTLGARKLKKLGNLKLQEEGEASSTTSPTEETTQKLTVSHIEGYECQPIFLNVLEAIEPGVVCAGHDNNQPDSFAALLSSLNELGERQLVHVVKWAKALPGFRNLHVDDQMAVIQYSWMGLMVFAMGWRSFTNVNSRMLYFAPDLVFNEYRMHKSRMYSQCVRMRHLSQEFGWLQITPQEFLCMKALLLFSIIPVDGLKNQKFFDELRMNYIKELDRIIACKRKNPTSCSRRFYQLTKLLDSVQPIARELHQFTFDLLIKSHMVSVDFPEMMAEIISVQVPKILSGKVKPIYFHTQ
Sequence of Aromatase (Homo sapiens) (P11511 whole entry, looked up): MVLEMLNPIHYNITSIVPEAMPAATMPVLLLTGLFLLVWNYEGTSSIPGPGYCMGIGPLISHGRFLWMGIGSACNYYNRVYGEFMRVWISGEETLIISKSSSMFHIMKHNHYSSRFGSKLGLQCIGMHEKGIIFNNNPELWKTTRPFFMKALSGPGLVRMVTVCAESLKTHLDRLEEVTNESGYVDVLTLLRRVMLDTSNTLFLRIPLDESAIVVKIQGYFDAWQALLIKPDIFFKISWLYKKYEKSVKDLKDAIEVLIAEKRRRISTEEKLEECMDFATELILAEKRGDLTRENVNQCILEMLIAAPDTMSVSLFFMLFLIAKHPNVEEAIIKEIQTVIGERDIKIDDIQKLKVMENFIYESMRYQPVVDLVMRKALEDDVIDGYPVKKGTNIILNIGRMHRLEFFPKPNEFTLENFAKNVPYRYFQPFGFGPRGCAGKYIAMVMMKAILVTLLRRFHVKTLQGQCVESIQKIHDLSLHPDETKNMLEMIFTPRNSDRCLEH
Sequence of Estrogen receptor (Homo sapiens) (P03372 whole entry, looked up): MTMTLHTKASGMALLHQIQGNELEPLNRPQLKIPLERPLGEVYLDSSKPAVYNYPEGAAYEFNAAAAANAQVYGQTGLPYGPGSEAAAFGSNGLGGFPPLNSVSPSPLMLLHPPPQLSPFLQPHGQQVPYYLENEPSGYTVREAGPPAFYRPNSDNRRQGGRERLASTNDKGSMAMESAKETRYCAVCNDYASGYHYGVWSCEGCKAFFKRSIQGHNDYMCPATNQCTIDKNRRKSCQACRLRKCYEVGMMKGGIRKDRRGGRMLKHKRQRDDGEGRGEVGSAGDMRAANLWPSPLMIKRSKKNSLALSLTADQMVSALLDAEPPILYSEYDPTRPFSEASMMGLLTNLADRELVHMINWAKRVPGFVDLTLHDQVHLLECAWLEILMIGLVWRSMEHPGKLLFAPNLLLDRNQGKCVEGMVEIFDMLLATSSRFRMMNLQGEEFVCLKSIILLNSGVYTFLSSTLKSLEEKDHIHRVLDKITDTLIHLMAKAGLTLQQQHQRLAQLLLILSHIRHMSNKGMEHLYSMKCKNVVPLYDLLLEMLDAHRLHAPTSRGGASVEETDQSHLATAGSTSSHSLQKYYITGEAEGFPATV

Row | SMILES | Potency [1] | Potency [2] | Potency [3] | Potency [4] | Potency [5] | Potency [6] | Potency [7] | Potency [8] | Potency [9] | Potency [10] | Potency [11] | Potency [12] | Potency [13] | Potency (Aromatase (Homo sapiens)) | Potency [14] | Potency [15] | Potency [16] | Potency [17] | Potency [18]
1 | COc1cc2c(cc1OC)CC(=O)N(CCCN(C)C[C@H]1Cc3cc(OC)c(OC)cc31)CC2 | inactive | 9.44 µM (active) | inactive | inactive | inactive | inactive | inactive | inactive | inactive | inactive | inactive | inactive | inactive | inactive | – | – | – | – | –
2 | CCC(=O)OCC(=O)[C@@]1(OC(=O)CC)[C@H](C)C[C@H]2[C@H]3[C@H]([C@@H](O)C[C@@]21C)[C@@]1(C)C=CC(=O)C=C1C[C@H]3Cl | inactive | – | inactive | inactive | – | inactive | inactive | – | inactive | inactive | – | – | inactive | inactive | inactive | inactive | 0.144 µM (active) | 0.0403 µM (active) | inactive
3 | CCN(CC)CCOC(=O)c1cccnc1 | inactive | inactive | inactive | inactive | inactive | inactive | inactive | inactive | inactive | inactive | inactive | inactive | inactive | inactive | – | – | – | – | –
4 | [O]=[Bi][O]C(=O)[O][Bi]=[O] | inactive | – | inactive | inactive | inactive | inactive | inactive | – | inactive | inactive | inactive | inactive | inactive | inactive | inactive | – | – | – | –
5 | CC[C@H]1NC(=O)[C@@H](NC(=O)c2ncccc2O)[C@@H](C)OC(=O)[C@H](c2ccccc2)NC(=O)[C@@H]2CC(=O)CCN2C(=O)[C@H](Cc2ccccc2)N(C)C(=O)[C@@H]2CCCN2C1=O | inactive | inactive | inactive | inactive | inactive | inactive | inactive | inactive | inactive | inactive | inactive | inactive | inactive | inactive | – | inactive | inactive | inactive | inactive
6 | CC1(C)S[C@@H]2[C@H](NC(=O)C(N)c3ccccc3)C(=O)N2[C@H]1C(=O)OC1OC(=O)c2ccccc21 (some centres undefined) | inactive | – | – | – | – | – | – | – | inactive | – | – | – | inactive | inactive | inactive | – | – | – | –
7 | C=C1c2c(Cl)ccc(O)c2C(O)=C2C(=O)[C@]3(O)C(O)=C(C(N)=O)C(=O)[C@@H](N(C)C)[C@@H]3[C@@H](O)[C@H]12 | inactive | – | inactive | inactive | inactive | inactive | inactive | – | inactive | inactive | inactive | inactive | inactive | inactive | inactive | – | – | inactive | inactive
8 | O=C(O)c1cc(N=Nc2ccc(O)c(C(=O)O)c2)ccc1O | inactive | inactive | inactive | – | inactive | inactive | inactive | inactive | inactive | inactive | inactive | inactive | inactive | inactive | – | inactive | inactive | inactive | inactive
9 | CCN(CC)c1ccc(N=Nc2ccc(S(=O)(=O)N(C)C)cc2)c(S(=O)(=O)NCC[n+]2ccccc2)c1 | inactive | – | inactive | inactive | inactive | inactive | inactive | inactive | inactive | inactive | – | inactive | – | inactive | inactive | inactive | inactive | inactive | inactive
10 | CCOC(=O)[C@H](CS)NCCN[C@@H](CS)C(=O)OCC | inactive | – | – | inactive | inactive | inactive | inactive | – | inactive | inactive | inactive | inactive | inactive | inactive | inactive | – | – | – | –
11 | C#C[C@]1(O)CC[C@H]2[C@@H]3CCC4=C(CCC(=O)C4)[C@H]3CC[C@@]21C | inactive | – | inactive | – | – | – | – | – | inactive | – | – | inactive | inactive | inactive | inactive | – | – | – | –
12 | CC1(C)C2CC[C@]3(C)[C@H](C(=O)C=C4[C@@H]5C[C@@](C)(C(=O)O)CC[C@]5(C)CC[C@]43C)[C@@]2(C)CC[C@@H]1O[C@H]1O[C@H](C(=O)O)[C@@H](O)[C@H](O)[C@H]1O[C@@H]1O[C@H](C(=O)O)[C@@H](O)[C@H](O)[C@H]1O (some centres undefined) | inactive | inactive | inactive | – | inactive | – | inactive | – | inactive | – | – | – | inactive | inactive | inactive | – | – | – | –
13 | CC1(O)CCC(C(C)(C)O)CC1 (centres undefined) | inactive | inactive | inactive | inactive | inactive | inactive | inactive | inactive | inactive | inactive | inactive | inactive | inactive | inactive | – | – | – | – | –
14 | N=C(N)c1ccc(OCCCOc2ccc(C(=N)N)cc2Br)c(Br)c1 | inactive | 6.68 µM (active) | inactive | inactive | – | – | inactive | – | – | – | – | – | – | – | 8.41 µM (active) | – | – | – | –
15 | CC(C)(C)NCC(O)CSc1nc(-c2ccc(C(N)=O)s2)cs1 (centres undefined) | inactive | – | inactive | inactive | – | inactive | inactive | inactive | inactive | inactive | inactive | inactive | inactive | inactive | inactive | – | – | – | –
16 | O=C(O)c1cccc(/C=C2/C[C@@H]3[C@@H](/C=C/[C@@H](O)C4CCCCC4)[C@H](O)C[C@@H]3O2)c1 | inactive | inactive | – | inactive | inactive | inactive | inactive | inactive | inactive | inactive | inactive | inactive | inactive | inactive | inactive | inactive | – | inactive | inactive
